# Columns and labels:
# Experiment in all cases: DAPPL (digital affinity profiling via proximity ligation, sequencing); 10 mM Tris-HCl pH 7.5, 50 mM NaCl, 1 mM DTT, 4% glycerol, room temperature, 30 min; GST-TFs on glutathione beads, 16-mer random dsDNA library, 0.1% formaldehyde crosslink after washing; high values mean tight binding
# [1] = biological target: T1, FEV (Homo sapiens, UniProt Q99581 1-238); conditions: protein: recombinant; tags: N-terminal GST; dsDNA, one strand shown
# T1 sequence: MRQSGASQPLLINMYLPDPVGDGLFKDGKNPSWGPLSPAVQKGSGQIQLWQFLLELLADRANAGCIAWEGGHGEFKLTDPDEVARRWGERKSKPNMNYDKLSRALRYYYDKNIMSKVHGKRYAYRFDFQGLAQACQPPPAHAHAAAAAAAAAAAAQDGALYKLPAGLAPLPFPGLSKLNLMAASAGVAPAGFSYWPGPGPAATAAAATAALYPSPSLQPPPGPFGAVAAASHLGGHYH
# Procedure, shortened: (§1)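 Human transcription factors were made in yeast as GST fusions, captured on glutathione beads and barcoded with DNA. With a tag-only sample included, the pool was incubated with 200 nmole of a random double-stranded 16-mer DNA library in Tris/NaCl/DTT/glycerol buffer at room temperature for 30 min, then crosslinked with 0.1% formaldehyde after washing, ligated by proximity, amplified and sequenced. For binding signal, each hexamer's read frequency for a factor is divided by its frequency for the tag-only sample.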
# [2] = biological target: ETV5 (Homo sapiens, UniProt P41161 1-510); conditions: protein: recombinant; tags: N-terminal GST; dsDNA, one strand shown
# Procedure, shortened: as §1
# [3] = biological target: HSF1 (Homo sapiens, UniProt Q00613 1-529); conditions: protein: recombinant; tags: N-terminal GST; chain copies: 3; dsDNA, one strand shown
# Procedure, shortened: as §1
# [4] = biological target: T2, SPIC (Homo sapiens, UniProt Q8N5J4 1-248); conditions: protein: recombinant; tags: N-terminal GST; dsDNA, one strand shown
# T2 sequence: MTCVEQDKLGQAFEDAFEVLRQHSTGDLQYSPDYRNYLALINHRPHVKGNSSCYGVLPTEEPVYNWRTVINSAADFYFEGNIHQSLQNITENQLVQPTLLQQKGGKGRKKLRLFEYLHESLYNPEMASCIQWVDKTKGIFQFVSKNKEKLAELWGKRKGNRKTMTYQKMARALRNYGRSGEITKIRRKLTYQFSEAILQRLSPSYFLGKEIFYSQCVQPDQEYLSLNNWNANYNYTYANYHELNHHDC
# Procedure, shortened: as §1
# [5] = biological target: ELF4 (Homo sapiens, UniProt Q99607 1-663); conditions: protein: recombinant; tags: N-terminal GST; dsDNA, one strand shown
# Procedure, shortened: as §1
# [6] = biological target: T3, ELK4 (Homo sapiens, UniProt P28324-2 1-405); conditions: protein: recombinant; tags: N-terminal GST; dsDNA, one strand shown
# T3 sequence: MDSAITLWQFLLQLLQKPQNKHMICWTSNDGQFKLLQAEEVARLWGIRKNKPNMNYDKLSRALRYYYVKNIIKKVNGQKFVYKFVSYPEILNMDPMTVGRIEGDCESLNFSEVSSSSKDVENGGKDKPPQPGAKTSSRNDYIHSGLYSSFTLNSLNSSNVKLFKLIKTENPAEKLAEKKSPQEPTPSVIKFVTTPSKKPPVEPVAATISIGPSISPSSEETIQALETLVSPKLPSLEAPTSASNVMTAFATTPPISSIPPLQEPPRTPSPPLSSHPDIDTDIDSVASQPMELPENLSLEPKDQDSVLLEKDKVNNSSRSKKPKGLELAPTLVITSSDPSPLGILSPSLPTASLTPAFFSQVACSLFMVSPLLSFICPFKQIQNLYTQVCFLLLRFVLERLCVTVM
# Procedure, shortened: as §1
# [7] = biological target: T4, ETV2 (Homo sapiens, UniProt O00321 1-342); conditions: protein: recombinant; tags: N-terminal GST; dsDNA, one strand shown
# T4 sequence: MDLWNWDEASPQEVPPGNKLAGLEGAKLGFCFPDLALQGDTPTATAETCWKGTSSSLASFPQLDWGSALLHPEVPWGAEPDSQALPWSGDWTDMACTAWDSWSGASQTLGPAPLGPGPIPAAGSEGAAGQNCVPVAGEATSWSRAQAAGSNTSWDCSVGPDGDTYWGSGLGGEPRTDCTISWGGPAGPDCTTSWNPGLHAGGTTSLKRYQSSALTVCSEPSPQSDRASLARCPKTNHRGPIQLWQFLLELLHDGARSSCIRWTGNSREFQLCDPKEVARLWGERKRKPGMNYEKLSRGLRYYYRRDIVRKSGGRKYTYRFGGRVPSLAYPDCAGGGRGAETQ
# Procedure, shortened: as §1
# [8] = biological target: T5, ELF3 (Homo sapiens, UniProt P78545 1-371); conditions: protein: recombinant; tags: N-terminal GST; dsDNA, one strand shown
# T5 sequence: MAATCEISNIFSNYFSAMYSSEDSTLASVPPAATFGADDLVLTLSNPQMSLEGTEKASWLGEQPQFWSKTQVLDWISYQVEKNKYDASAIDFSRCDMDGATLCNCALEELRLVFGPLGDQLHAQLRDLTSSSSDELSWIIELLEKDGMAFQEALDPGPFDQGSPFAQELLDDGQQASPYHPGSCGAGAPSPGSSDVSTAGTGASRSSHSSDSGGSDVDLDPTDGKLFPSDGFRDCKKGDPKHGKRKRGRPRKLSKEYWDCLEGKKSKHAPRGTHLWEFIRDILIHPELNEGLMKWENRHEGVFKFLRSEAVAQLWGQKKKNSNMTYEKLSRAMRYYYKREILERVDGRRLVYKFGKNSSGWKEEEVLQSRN
# Procedure, shortened: as §1
# [9] = biological target: CRX (Homo sapiens, UniProt O43186 1-299); conditions: protein: recombinant; tags: N-terminal GST; dsDNA, one strand shown
# Procedure, shortened: as §1
# [10] = biological target: ETV1 (Homo sapiens, UniProt P50549 1-477); conditions: protein: recombinant; tags: N-terminal GST; dsDNA, one strand shown
# Procedure, shortened: as §1
# [11] = biological target: T6, ERF (Homo sapiens, UniProt P50548 1-548); conditions: protein: recombinant; tags: N-terminal GST; dsDNA, one strand shown
# T6 sequence: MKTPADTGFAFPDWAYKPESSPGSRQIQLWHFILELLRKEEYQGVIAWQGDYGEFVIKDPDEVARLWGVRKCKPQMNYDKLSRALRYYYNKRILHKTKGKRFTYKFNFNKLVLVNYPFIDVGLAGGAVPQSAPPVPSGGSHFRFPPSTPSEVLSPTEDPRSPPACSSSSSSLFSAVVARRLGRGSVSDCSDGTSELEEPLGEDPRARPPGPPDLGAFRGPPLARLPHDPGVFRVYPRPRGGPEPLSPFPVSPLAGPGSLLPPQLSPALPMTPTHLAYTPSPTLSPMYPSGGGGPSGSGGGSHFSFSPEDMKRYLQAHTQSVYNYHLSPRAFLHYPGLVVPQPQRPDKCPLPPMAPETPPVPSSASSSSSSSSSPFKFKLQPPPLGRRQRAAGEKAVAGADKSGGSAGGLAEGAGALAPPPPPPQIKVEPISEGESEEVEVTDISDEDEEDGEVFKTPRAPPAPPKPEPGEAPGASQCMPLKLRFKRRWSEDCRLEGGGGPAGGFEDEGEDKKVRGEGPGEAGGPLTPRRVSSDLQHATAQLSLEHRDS
# Procedure, shortened: as §1
# [12] = biological target: T7, ETV3L (Homo sapiens, UniProt Q6ZN32 1-361); conditions: protein: recombinant; tags: N-terminal GST; dsDNA, one strand shown
# T7 sequence: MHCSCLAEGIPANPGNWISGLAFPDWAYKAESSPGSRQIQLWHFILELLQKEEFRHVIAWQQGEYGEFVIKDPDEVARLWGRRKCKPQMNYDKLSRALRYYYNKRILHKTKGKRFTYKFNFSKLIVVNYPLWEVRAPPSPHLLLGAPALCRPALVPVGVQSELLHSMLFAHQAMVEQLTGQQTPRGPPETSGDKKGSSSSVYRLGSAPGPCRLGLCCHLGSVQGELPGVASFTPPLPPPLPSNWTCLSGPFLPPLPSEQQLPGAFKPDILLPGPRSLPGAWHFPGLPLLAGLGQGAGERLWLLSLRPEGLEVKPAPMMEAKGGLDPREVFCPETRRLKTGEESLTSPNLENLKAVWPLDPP
# Procedure, shortened: as §1
# [13] = biological target: T8, ETS2 (Homo sapiens, UniProt P15036 1-469); conditions: protein: recombinant; tags: N-terminal GST; dsDNA, one strand shown
# T8 sequence: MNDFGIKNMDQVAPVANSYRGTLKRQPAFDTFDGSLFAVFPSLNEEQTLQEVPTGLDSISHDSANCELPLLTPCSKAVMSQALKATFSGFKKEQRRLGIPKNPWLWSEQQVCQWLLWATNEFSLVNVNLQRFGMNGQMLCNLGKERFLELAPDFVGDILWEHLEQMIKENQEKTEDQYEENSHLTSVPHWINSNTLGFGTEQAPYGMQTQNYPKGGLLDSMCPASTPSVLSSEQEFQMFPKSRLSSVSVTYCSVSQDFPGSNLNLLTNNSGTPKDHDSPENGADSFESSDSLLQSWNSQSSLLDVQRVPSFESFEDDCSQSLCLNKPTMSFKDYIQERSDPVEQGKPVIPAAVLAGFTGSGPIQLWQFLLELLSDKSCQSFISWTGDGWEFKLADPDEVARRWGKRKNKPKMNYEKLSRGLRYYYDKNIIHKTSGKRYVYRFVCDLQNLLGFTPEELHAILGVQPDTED
# Procedure, shortened: as §1
# [14] = biological target: T9, SPDEF (Homo sapiens, UniProt O95238 1-335); conditions: protein: recombinant; tags: N-terminal GST; dsDNA, one strand shown
# T9 sequence: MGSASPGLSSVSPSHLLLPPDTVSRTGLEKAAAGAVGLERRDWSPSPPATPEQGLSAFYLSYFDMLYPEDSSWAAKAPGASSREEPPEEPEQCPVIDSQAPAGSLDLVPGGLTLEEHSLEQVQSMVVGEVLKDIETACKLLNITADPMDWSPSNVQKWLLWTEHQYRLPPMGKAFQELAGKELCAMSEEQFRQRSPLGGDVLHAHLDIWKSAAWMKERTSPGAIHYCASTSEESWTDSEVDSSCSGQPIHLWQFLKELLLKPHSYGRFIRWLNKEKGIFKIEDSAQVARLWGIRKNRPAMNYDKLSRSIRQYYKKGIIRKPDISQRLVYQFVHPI
# Procedure, shortened: as §1
# [15] = biological target: T10, ETV7 (Homo sapiens, UniProt Q9Y603 1-341); conditions: protein: recombinant; tags: N-terminal GST; dsDNA, one strand shown
# T10 sequence: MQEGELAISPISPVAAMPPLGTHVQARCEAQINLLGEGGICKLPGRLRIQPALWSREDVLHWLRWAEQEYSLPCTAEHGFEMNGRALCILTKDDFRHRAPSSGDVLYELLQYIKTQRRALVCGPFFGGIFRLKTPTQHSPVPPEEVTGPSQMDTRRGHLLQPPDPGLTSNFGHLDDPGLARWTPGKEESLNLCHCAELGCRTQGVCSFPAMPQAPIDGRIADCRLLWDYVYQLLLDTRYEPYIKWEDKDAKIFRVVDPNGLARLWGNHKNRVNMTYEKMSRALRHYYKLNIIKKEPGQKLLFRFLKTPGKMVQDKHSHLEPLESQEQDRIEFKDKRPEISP
# Procedure, shortened: as §1
# [16] = biological target: T11, ELF5 (Homo sapiens, UniProt Q9UKW6-2 1-255); conditions: protein: recombinant; tags: N-terminal GST; dsDNA, one strand shown
# T11 sequence: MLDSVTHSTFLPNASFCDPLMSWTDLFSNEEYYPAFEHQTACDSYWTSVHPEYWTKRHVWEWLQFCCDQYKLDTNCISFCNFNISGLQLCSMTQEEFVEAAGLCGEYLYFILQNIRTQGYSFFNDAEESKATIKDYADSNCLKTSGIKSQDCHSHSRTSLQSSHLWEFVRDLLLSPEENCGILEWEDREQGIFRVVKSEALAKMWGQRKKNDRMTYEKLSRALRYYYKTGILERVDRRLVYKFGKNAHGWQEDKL
# Procedure, shortened: as §1
# [17] = biological target: T12, ETV3 (Homo sapiens, UniProt P41162-2 1-143); conditions: protein: recombinant; tags: N-terminal GST; dsDNA, one strand shown
# T12 sequence: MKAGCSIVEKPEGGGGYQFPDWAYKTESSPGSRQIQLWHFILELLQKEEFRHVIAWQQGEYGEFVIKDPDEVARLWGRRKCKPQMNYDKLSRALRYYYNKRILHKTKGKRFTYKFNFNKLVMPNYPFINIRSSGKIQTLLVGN
# Procedure, shortened: as §1
# [18] = biological target: ETV6 (Homo sapiens, UniProt P41212 1-452); conditions: protein: recombinant; tags: N-terminal GST; dsDNA, one strand shown
# Procedure, shortened: as §1
# Sequence of ELF4 (Q99607 whole entry): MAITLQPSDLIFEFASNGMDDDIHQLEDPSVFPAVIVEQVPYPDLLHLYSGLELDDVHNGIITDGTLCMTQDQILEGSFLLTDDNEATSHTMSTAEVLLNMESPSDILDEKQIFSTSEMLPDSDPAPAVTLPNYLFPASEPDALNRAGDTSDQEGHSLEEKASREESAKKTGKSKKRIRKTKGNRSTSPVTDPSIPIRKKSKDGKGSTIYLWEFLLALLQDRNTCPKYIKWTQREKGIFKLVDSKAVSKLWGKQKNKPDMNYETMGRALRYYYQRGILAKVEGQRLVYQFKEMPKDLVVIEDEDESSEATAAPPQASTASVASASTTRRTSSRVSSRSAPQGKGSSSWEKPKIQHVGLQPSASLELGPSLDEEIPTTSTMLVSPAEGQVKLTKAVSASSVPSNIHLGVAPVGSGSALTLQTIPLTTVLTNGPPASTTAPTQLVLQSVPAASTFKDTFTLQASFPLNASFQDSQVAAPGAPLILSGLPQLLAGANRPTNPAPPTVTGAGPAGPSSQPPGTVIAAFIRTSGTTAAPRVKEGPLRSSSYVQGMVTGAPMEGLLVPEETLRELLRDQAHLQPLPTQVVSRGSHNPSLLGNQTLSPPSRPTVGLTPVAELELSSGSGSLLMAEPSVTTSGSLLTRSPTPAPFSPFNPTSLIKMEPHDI
# Sequence of ETV6 (P41212 whole entry): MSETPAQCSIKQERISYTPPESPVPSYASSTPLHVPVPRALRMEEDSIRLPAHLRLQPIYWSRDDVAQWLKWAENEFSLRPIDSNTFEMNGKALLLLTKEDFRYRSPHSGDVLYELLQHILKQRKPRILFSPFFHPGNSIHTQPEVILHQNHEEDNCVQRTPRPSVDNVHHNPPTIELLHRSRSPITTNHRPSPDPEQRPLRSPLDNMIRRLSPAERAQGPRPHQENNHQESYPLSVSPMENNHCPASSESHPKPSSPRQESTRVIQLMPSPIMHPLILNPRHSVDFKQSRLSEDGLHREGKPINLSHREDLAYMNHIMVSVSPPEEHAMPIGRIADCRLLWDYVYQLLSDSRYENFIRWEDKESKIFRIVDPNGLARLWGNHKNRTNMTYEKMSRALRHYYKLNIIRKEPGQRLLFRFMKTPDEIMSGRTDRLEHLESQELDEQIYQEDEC
# Sequence of ETV1 (P50549 whole entry): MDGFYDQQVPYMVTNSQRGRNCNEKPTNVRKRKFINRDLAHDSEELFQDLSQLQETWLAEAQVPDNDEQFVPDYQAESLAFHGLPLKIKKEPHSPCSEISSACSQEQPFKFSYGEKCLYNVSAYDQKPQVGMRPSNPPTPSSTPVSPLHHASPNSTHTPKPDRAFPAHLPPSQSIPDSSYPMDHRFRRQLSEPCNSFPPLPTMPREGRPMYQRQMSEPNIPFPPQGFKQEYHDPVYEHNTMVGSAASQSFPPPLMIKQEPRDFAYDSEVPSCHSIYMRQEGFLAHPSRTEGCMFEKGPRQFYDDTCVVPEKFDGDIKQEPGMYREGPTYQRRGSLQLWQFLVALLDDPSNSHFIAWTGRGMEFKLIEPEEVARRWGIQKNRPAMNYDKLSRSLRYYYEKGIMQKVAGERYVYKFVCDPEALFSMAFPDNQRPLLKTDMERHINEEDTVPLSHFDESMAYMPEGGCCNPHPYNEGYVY
# Sequence of HSF1 (Q00613 whole entry): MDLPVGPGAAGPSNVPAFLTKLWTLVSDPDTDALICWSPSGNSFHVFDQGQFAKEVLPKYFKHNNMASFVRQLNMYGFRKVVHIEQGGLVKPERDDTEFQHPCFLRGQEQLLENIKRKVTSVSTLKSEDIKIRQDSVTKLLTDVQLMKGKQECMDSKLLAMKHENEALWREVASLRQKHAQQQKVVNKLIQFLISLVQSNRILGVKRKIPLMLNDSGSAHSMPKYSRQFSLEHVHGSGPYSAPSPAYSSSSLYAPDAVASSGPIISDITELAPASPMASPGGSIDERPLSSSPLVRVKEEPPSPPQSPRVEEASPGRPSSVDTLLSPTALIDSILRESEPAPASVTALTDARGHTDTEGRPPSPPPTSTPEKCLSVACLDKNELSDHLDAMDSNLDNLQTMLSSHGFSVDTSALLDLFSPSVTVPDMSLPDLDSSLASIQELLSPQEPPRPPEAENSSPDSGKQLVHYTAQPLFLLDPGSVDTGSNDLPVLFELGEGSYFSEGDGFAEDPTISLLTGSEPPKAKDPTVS
# Sequence of CRX (O43186 whole entry): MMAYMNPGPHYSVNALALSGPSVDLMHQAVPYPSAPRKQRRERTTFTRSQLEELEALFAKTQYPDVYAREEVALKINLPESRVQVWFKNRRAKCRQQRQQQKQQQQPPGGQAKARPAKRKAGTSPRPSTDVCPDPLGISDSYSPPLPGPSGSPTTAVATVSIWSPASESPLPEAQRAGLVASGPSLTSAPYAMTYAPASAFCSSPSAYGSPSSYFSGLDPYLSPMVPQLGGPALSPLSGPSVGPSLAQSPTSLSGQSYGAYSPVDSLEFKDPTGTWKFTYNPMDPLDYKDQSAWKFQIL
# Sequence of ETV5 (P41161 whole entry): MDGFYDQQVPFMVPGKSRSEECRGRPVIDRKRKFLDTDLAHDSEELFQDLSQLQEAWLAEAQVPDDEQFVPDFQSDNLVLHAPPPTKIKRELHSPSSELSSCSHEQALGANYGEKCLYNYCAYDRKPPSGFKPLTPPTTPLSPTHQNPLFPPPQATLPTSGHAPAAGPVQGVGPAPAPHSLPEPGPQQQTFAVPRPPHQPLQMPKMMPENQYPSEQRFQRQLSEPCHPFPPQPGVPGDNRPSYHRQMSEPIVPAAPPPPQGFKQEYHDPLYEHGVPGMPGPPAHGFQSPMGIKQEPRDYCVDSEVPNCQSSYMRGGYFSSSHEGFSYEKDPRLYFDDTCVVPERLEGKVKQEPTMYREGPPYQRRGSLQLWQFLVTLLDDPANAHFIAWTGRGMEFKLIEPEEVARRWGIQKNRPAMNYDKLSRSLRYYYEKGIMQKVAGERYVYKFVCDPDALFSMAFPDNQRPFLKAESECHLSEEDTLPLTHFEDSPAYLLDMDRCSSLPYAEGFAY
sequence,measurement,setting,value
GCTAAT,binding signal,[1],"1.18 fold enrichment (6-mer frequency, TF over GST control)"
same,binding signal,[2],"1.11 fold enrichment (6-mer frequency, TF over GST control)"
same,binding signal,[3],"1.72 fold enrichment (6-mer frequency, TF over GST control)"
same,binding signal,[4],"1.23 fold enrichment (6-mer frequency, TF over GST control)"
same,binding signal,[5],"1.27 fold enrichment (6-mer frequency, TF over GST control)"
same,binding signal,[6],"1.22 fold enrichment (6-mer frequency, TF over GST control)"
same,binding signal,[7],"1.24 fold enrichment (6-mer frequency, TF over GST control)"
same,binding signal,[8],"1.22 fold enrichment (6-mer frequency, TF over GST control)"
same,binding signal,[9],"2.56 fold enrichment (6-mer frequency, TF over GST control)"
same,binding signal,[10],"1.14 fold enrichment (6-mer frequency, TF over GST control)"
same,binding signal,[11],"1.23 fold enrichment (6-mer frequency, TF over GST control)"
same,binding signal,[12],"1.13 fold enrichment (6-mer frequency, TF over GST control)"
same,binding signal,[13],"1.24 fold enrichment (6-mer frequency, TF over GST control)"
same,binding signal,[14],"1.03 fold enrichment (6-mer frequency, TF over GST control)"
same,binding signal,[15],"1.23 fold enrichment (6-mer frequency, TF over GST control)"
same,binding signal,[16],"1.07 fold enrichment (6-mer frequency, TF over GST control)"
same,binding signal,[17],"1.2 fold enrichment (6-mer frequency, TF over GST control)"
same,binding signal,[18],"1.17 fold enrichment (6-mer frequency, TF over GST control)"
